# The panel holds about 83,000 compounds, 20% with a hit somewhere; the sample as a whole holds those more often.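 Each cell line was grown in a 96-well plate and treated with one concentration of compound for 48 hours. Values below 10 were considered active.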 Active and inactive are the calls of the source.
# Tested on: A498 renal
# Experiment: NCI-60 one-dose screen, 48 h (100 = growth as untreated, 0 = no growth, -100 = all killed)
# Conditions: 10 µM unless noted
# Method: Growth inhibition of the A498 human tumor cell line is measured as a screen for anti-cancer activity. Cells are grown in 96 well plates and exposed to the test compound for 48 hours. Compounds are tested at a single concentration, which is 10^-5 M for most compounds. The reported endpoint is percent growth (GI% or GIPRCNT), where numbers from 0 - 100% represent growth inhibition, and numbers from -100% - 0 represent cell death. For example, a value of 40 represents 60% growth inhibition. A value of 0 means no net growth occurred over the course of the experiment. A value of -40 indicates 40% of cells at the beginning of the experiment died by the end of the experiment. A value of -100 means all cells are dead at the end of the experiment.
# NCI-60 Human Tumor Cell Lines Screen was performed using the standard one-dose NCI protocol, which is described in more detail at https://dtp.cancer.gov/discovery_development/nci-60/default.htm.
# Compounds with GIPRCNT values below 10 were considered active. Activity score was based on GIPRCNT using the following formula: […]
# Score is 0 for GIPRCNT values of 100 or above, 50 for GIPRCNT values of 0, and 100 for GIPRCNT values of -100.
row,SMILES,growth
1,COc1ncnc2[nH]cc(CN3CCN(c4ccc(F)cc4)CC3)c12,80% (inactive)
2,COc1cc2ncnc(Nc3ccc(S(=O)(=O)Nc4cc(C)on4)cc3)c2cc1OCCCN1CCN(c2ccc([N+](=O)[O-])cc2)CC1,110% (inactive)
3,Clc1nnc2c3ccccc3ccn12,106% (inactive)
4,CC1(C)OC2OC3C(CN)OC(c4ccccc4)OC3C2O1 (stereo not given),96.8% (inactive)
5,Clc1cccc(CNc2c3ccccc3nc3ccccc23)c1,-3.08% (active)
6,CCCNCCC(C)=O,94.2% (inactive)
7,COc1ccc2[nH]cc(C3(c4c[nH]c5ccc(OC)cc45)C(=O)Nc4ccc(F)cc43)c2c1,60.8% (inactive)
8,C=CCOC(=O)C1=C(C)NC2=C(C(=O)CC(C)(C)C2)C1c1ccc(OC)cc1 (stereo not given),85.5% (inactive)
9,O=C(/C=C/c1cn(-c2ccccc2)nc1-c1ccccc1)OCc1cn(-c2cccc([N+](=O)[O-])c2)nn1,66.7% (inactive)
10,Cc1c(C(=O)Nc2ccccc2F)sc2c(=O)[nH]cnc12,99.6% (inactive)
11,Cc1nc(N)nc2c1CCC(Nc1ccccc1)S2 (stereo not given),97% (inactive)
12,COC(=O)[C@H](Cc1cn(C)cn1)NC(=O)[C@H](CC(C)C)NC(=O)Nc1cc(C(F)(F)F)cc(C(F)(F)F)c1,-93.8% [100 µM] (active)
13,O=C(N/N=C/c1ccc([N+](=O)[O-])cc1)c1ccccc1Nc1ccnc(C(F)(F)F)c1,-26.1% (active)
14,COc1ccccc1CNCCCN1C(=O)c2ccc3c4c(ccc(c24)C1=O)C(=O)N(CCCNCCCN)C3=O,14.9% (inactive)
15,COc1ccc(-c2cc(C(=O)Nc3ccc(C)cc3)nc3[nH]c(=O)sc23)cc1,9.83% (active)
16,O=C(O)C(CCc1ccccc1)NCc1ccccc1 (stereo not given),86.2% (inactive)
17,O=C(Nc1ccc(Br)cc1)c1ccc(Cl)c(Cl)c1,65.7% (inactive)
18,O=C(O)c1cc2cc(OCc3ccccc3)ccc2[nH]1,98% (inactive)
19,COc1cc(-c2nc(-c3ccc(-c4nc5ccc(F)cc5[nH]4)cc3)no2)cc(OC)c1OC,71.2% (inactive)
20,COc1cc(OC)c(C(=O)/C=C/c2cccc(OC(C)=O)c2)cc1CC=C(C)C,120% (inactive)

row,SMILES,growth
1,O=S(=O)(Cc1ccc(Cl)cc1Cl)c1ccc(Cl)cc1,42.5% (inactive)
2,CCCCOC(=O)c1cc(O)c(O)c(O)c1,122% (inactive)
3,CC(=O)O[C@H]1CC[C@]2(C)[C@H]3CC=C4[C@@H]5CC(C)(C)CC[C@]5(C(=O)OCC(COC(=O)C(Cl)Cl)(COC(=O)C(Cl)Cl)NC(=O)C(Cl)Cl)CC[C@@]4(C)[C@]3(C)CC[C@H]2C1(C)C,93.2% (inactive)
4,Cc1csc(N/N=C/c2ccncc2)n1,85.2% (inactive)
5,CC(C)(C)c1nn(-c2ccccc2)c2c1C(=O)CSC(c1ccc3c(c1)OCO3)N2 (stereo not given),113% (inactive)
6,ClC1(Cl)C2CCCCCCC21 (stereo not given),79.3% (inactive)
7,CCN(CC)C(=O)O/N=C(/C)c1ccccc1,103% (inactive)
8,COc1ccc(-c2cc(-c3ccc(OC)cc3)c3sc(=O)[nH]c3n2)cc1,-1.41% (active)
9,C#C[C@]1(O)CC[C@H]2[C@@H]3CC=C4c5sc(-c6cccc(Br)c6)nc5CC[C@]4(C)[C@H]3CC[C@@]21C,71.7% (inactive)
10,ClC1=NC(Cl)C(Cl)=N/C1=N\c1ncn[nH]1 (stereo not given),121% (inactive)
11,COc1ccc(N=C2CSc3nnc(-c4cc(F)c(Cl)cc4Cl)n3N2)cc1,-41.7% (active)
12,CCSc1cnnc2ccccc12,89.3% (inactive)
13,Cc1cccc(/C=N/n2c(-c3ccc(Cl)cc3)nc3c(Br)cc(Br)cc3c2=O)c1,99.6% (inactive)
14,CC(C)OC1OC(OC(C)C)C(OC(C)C)OC1OC(C)C (stereo not given),101% (inactive)
15,CCC(=O)OCc1ccc(OC)cc1,144% (inactive)
16,CCCCOc1nc2ccc(C)cc2cc1/C=C/C(=O)/C=C(O)/C=C/c1cc2cc(C)ccc2nc1OCCCC,116% (inactive)
17,COc1cc(C2CC(c3ccccc3)=NN2C=O)ccc1Oc1ccnc2cc(Cl)ccc12 (stereo not given),76.4% (inactive)
18,N/C(=N\OC(=O)c1ccccc1)C(C(=O)NOC(=O)c1ccccc1)C1CCCCC1 (stereo not given),86.2% (inactive)
19,CN(C)c1nc(-c2cccs2)n2nc(-c3ccco3)cc2n1,74.1% (inactive)
20,O=C(N/N=C/c1ccc([N+](=O)[O-])o1)c1ccc(O)cc1,112% (inactive)
